This passage reports Potency results from PubChem BioAssay AID2289 (National Center for Advancing Translational Sciences (NCATS), 2010).

SMILES strings stand for the structures. Hit rate of the full screen: of about 340,000 compounds, about 3,300 (0.97%) were called active. Another 9% or so got no clear call; they are omitted. Calls come from the whole dose curve; as a rule, active = well fitted inhibition curve with a large enough effect; inconclusive = small, poorly fitted or top-dose-only effect, or effect the other way; inactive = flat fitted curve, though single readings scatter. The list shows a part of the results.
Potency is the fitted concentration of half-maximal effect.

The test is described as follows: qHTS Assay for Modulators of miRNAs and/or Inhibitors of miR-21. Note: nearly all actives have a fitted effect of over 55% in size. Conditions: HeLa miR-21-FLuc reporter, luciferase luminescence, 48 h; actives lower the signal. A digest of the protocol: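 Using DMEM plus 10% FBS, HeLa miR-21-FLuc cells are incubated with test compounds (final up to about 40uM) for 48 hours; firefly luciferase signal is then imaged following reagent-mediated lysis.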
In the case of `O=C(CCc1ccc(S(=O)(=O)NC2CCCCC2)cc1)NCc1ccccn1`, the Potency is 7.36 µM (active).
For `Cc1cc(-n2c(SCc3ccccc3F)nc3[nH]ncc3c2=O)ccc1Cl`, the Potency was 4.65 µM (active).
As for `O=c1c2c3c(sc2ncn1-n1cccc1)CCCCC3`, the figure is 11.7 µM (active); as for `COc1ccc(OC)c2nc(-c3ccc4c(c3)OCO4)ccc12`, 0.736 µM (active).
`CC(=O)c1cc2c(C)c(C(=O)c3ccccc3)oc2cc1O`: the Potency is 0.521 µM (active).
Take `Cc1c(C(=O)c2ccccc2)oc2ccc3ccccc3c12`: the Potency was 2.93 µM (active).
As for `CCN(CC)S(=O)(=O)c1ccc(-c2cn3ccc(C)cc3n2)cc1`, the Potency was 0.927 µM (active).
The value for `Cc1cc(/C=C(\C#N)C(=O)Nc2ccccc2F)c(C)[nH]1` was 0.521 µM (active); that for `Cc1ccccc1SCCNC(=O)c1ccccc1Br` was 16.5 µM (active).
Turning to `O=C(NCCSc1ccccc1)c1ccccc1Cl`, the Potency is 1.65 µM (active).
The value for `COC(=O)c1sc(NC(=O)COc2ccccc2)nc1C` was 7.36 µM (active).
The value for `CCOC(=O)c1sc(Nc2ccccc2)nc1C` was 4.14 µM (active); that for `COC(=O)c1sc(NC(=O)CSc2nnnn2C)nc1C` was 6.56 µM (active).
Take `CNc1nc(C)c(C(=O)OCc2ccccc2)s1`: the Potency was 16.5 µM (active).
`CCOC(=O)c1sc(NC(=O)c2ccccc2OC)nc1C`: the Potency was 0.261 µM (active).
With `CCOC(=O)c1sc(Nc2ccccc2Cl)nc1C`, the Potency is 4.65 µM (active).
Take `Cc1ccccc1C(=O)N/N=C/c1ccsc1C`: the Potency is 2.33 µM (active).
As to `Cc1ccccc1/C=N/NC(=O)c1sccc1C`, the Potency was 1.47 µM (active).
For `CCC1CCCCN1C(=O)c1cc(-c2ccc(Cl)c(Cl)c2)on1` (stereo not drawn), the Potency is 7.36 µM (active).
Take `O=C(c1cc(-c2ccc(Cl)cc2)on1)N1CCCC1`: the Potency was 0.521 µM (active).
Take `O=C(c1cc(-c2ccc(Cl)cc2)on1)N1CCCCCC1`: the Potency is 1.47 µM (active).
Regarding `c1ccc(-c2cc(-c3ccccc3)on2)cc1`, the Potency is 1.04 µM (active).
Take `O=C(c1ccccc1-c1nc(-c2ccccc2)no1)N1CCCC1`: the Potency is 18.5 µM (active).
The value for `O=C(c1cc(-c2ccccc2)on1)N1CCCCCC1` was 3.29 µM (active).
For the compound `COc1ccccc1CCC(=O)Nc1ccc(C)cc1Cl`, the Potency was 16.5 µM (active).
Turning to `Cc1ccc(Sc2ncccc2COC(=O)NC(C)C)cc1`, the Potency is 16.5 µM (active).
Consider `O=C1N=C(N2CCOCC2)S/C1=C\C=C/c1ccccc1`, for which the Potency was 10.4 µM (active).
For `Nc1ccc(-c2nc3ccccc3s2)cn1`, the Potency is 1.47 µM (active).
For the compound `Nc1ccccc1-c1nc2ccccc2s1`, the Potency is 5.85 µM (active).
Turning to `N#Cc1ccc(N2Cc3ccccc3C2=NC(=O)c2cccs2)cc1`, the Potency is 8.26 µM (active).
On to `CCOC(=O)c1ccc(N2Cc3ccccc3C2=NC(=O)c2cccs2)cc1`, for which the Potency is 3.29 µM (active).
As for `Cc1ccc2[nH]c3c(=S)nc[nH]c3c2c1`, the figure is 3.69 µM (active); as for `Cc1cc(C(=O)N/N=C/c2cccc([N+](=O)[O-])c2)c(C)n1-c1ccccc1`, 6.56 µM (active); as for `CC(C)c1ccc(NC(=O)c2ccccc2NC(=O)C2CC=CCC2C(=O)O)cc1` (stereo not drawn), 3.69 µM (active).
For the compound `O=C(Nc1ccc(Cl)c(Cl)c1)c1ccccc1NC(=O)C1CC=CCC1C(=O)O` (stereo not drawn), the Potency is 6.56 µM (active).
Take `CN(C)C=NC(=O)c1cc(C(=O)c2ccc(C(C)(C)C)cc2)c[nH]1`: the Potency was 0.927 µM (active).
With `Cn1c(CSc2ccccc2)c(C#N)c2ccccc21`, the Potency was 14.7 µM (active).
Regarding `Cc1ccc(Nc2nc(/N=C/NO)n[nH]2)cc1C`, the Potency was 1.85 µM (active).
For `Cc1ccc(Nc2nc(/N=C/N(C)C)n[nH]2)cc1C`, the Potency was 7.36 µM (active).
As to `COCn1c(COc2ccc3ccccc3c2)nc2ccccc21`, the Potency was 2.07 µM (active).
`COCn1c(-c2ccc(OC)cc2)nc2ccccc21`: the Potency was 3.69 µM (active).
The value for `C=CCn1c(-c2ccc(N)cc2)nc2ccccc21` was 4.65 µM (active).
In the case of `O=C(c1cc(-c2ccccc2O)on1)N1CCCCCC1`, the Potency is 2.07 µM (active).
Regarding `O=C(c1cc(-c2ccccc2O)on1)N1CCCCC1`, the Potency is 0.826 µM (active).
For the compound `O=C(c1cc(-c2ccccc2O)on1)N1CCOCC1`, the Potency was 13.1 µM (active).
For `Cc1ccc2c(c1)NC(=O)CC(c1ccccc1)=N2`, the Potency is 13.1 µM (active).
As for `CSc1ccc(/C=C/C(=O)c2c(O)cc(C)oc2=O)cc1`, the Potency is 13.1 µM (active).
`Cc1ccc(NC(=O)CCCNC(=O)c2ccc(Cl)cc2)c(O)c1`: the Potency was 16.5 µM (active).
Regarding `[O-]/[N+](=C\C=C\c1ccccc1)c1ccccc1`, the Potency was 1.85 µM (active).
In the case of `CC(=O)Nc1ccc(C(=O)/C=C/c2ccc[nH]2)cc1`, the Potency is 13.1 µM (active).
With `COc1ccc(N2Cc3ccc(OC)c(OC)c3C2=O)cc1`, the Potency was 2.07 µM (active).
`Cc1ccc(OCC(=O)Nc2ccccc2F)cc1C`: the Potency was 4.14 µM (active).
Turning to `Cc1cccc(OCC(=O)Nc2ccccc2F)c1`, the Potency is 6.56 µM (active).
`O=C(CSc1nnc(-c2ccccc2Cl)o1)Nc1ccc2c(c1)OCCO2`: the Potency is 6.56 µM (active).
In the case of `Cc1nc(NC(=O)CSc2nnc(-c3ccc4c(c3)OCO4)o2)c(Cl)cc1Cl`, the Potency is 16.5 µM (active).
As to `O=C(CSCc1ccccc1Cl)Nc1ccc2c(c1)OCCO2`, the Potency is 2.07 µM (active).
With `Cc1ccc(NC(=O)CSc2nnc(-c3cccs3)o2)cc1S(=O)(=O)N(C)C`, the Potency is 8.26 µM (active).
The value for `Cc1ccc(/C=C/C(=O)NCc2cccs2)c(C)c1` was 5.85 µM (active); that for `COc1ccc(N(/N=C2\Sc3ccccc3C2=O)C(C)=O)cc1` was 0.261 µM (active).
Turning to `O=C(COC(=O)c1ccc[nH]c1=O)NCCc1ccc(Cl)cc1Cl`, the Potency is 1.65 µM (active).
As to `COc1ccc(/C=C/c2nc(-c3ccccc3O)n[nH]2)cc1OC`, the Potency is 4.65 µM (active).
For the compound `COc1ccc(/C=C/c2nc(-c3ccccc3O)n[nH]2)cc1`, the Potency was 2.33 µM (active).
For `COc1cc(C(F)(F)F)ccc1C(=O)NCCc1ccco1`, the Potency was 7.36 µM (active).
For the compound `CCc1nc2ccc(C(=O)NCCc3ccco3)cc2nc1CC`, the Potency is 14.7 µM (active).
As to `CC1CCN(C(=O)CSCc2ccc(Cl)cc2)CC1`, the Potency was 11.7 µM (active).
For `O=C(CSCc1ccccc1)N1CCN(c2ccccc2)CC1`, the Potency is 6.56 µM (active).
In the case of `O=C(CCSc1ccccc1)N1CCN(c2ccccc2)CC1`, the Potency is 6.56 µM (active).
In the case of `O=C(CCSc1ccccc1)N1CCN(c2ccccc2F)CC1`, the Potency is 7.36 µM (active).
